AMA1-RON2 inh: qHTS for Inhibitors of AMA1-RON; Towards Development of Antimalarial Drug Lead: Primary Screen; AlphaScreen AMA1-biotinylated RON2 peptide binding; Potency, µM (doses to about 58.2 µM), for inactives: at the highest dose activity change, negative = inhibition, actives largely listed as inhibitors; 360,000 tested, 0.2% active; AID 720542, 2013;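 further: potency means the concentration at half of the fitted maximal effect; 0% = vehicle wells and -100% = peptide control; nearly all actives have a fitted effect of over 45% in size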
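AMA1 (3D7) with his tag at 25 nM final met compounds first, then biotinylated RON2 peptide at 25 nM; detection used donor plus acceptor beads, 10 µg/mL apiece, read by AlphaScreen after 30 min at room temperature.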
HCV inhibitor: qHTS Assay for Inhibitors of Hepatitis C Virus (HCV) | Potency, µM (doses to about 41.8 µM), without a hit: at the top dose activity change, negative = inhibition, hits mostly inhibitors | Huh7.5.1 HCVcc-Cre infection, luciferase reporter, 44 h | 340,000 tested, 3.4% active; further: potency means the concentration at half of the fitted maximal effect; on the % scale 0 is the no-effect control and ±100 the full control effect
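After 44 h co-culture of compound, cells and HCVcc-Cre (~0.5 moi), substrate is added for 15 min at room temperature and luciferase measured over 15 sec. Cells were seeded at 1,000/well and pre-cultured 4 h.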
Shiga inhibitor: A qHTS for Small Molecule Inhibitors of Shiga Toxin; Vero cells, Shiga toxin protein synthesis inhibition reporter; AID 2315, 2010; inhibition, % at 38.7 µM; 290,000 tested, 9.2% active; in the data active means inhibition mostly above about 28%, no sharp cut-off; inactive means mostly below about 43%; further: 0% is about no effect
Pf growth 96h: Primary qHTS for delayed death inhibitors of the malarial parasite plastid, 96 hour incubation; Potency, µM (highest dose often 28.7 µM), without a hit: top-dose activity change, negative = inhibition, most hits filed as inhibitors; AID 504834, 2011; P. falciparum luciferase reporter growth, 96 h; 320,000 tested, 6.9% active; further: potency means the concentration at half of the fitted maximal effect; on the % scale 0 is the no-effect control and ±100 the full control effect
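Readout is luminescence from an integrated firefly luciferase in P. falciparum. Red cells, 2% hematocrit and 0.05% parasitemia final, were cultured with compound through two parasite generations (96 hours) at 37 C, 5% CO2.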
Cycloheximide cs: Cycloheximide Counterscreen for Small Molecule Inhibitors of Shiga Toxin. AID 2314, 2010. cell reporter, cycloheximide protein synthesis inhibition counterscreen. max response, %. 300,000 tested, 12% active; in the data active means max response mostly above about 13%, no sharp cut-off; inactive means mostly below about 14%; further: read at 38.3 µM for the half of the compounds with a filed dose; 0% is about no effect
Pf growth 48h: Primary qHTS for delayed death inhibitors of the malarial parasite plastid, 48 hour incubation | P. falciparum luciferase growth in erythrocytes, 48 h | Potency, µM (doses to about 28.7 µM), for inactives: at the top dose activity change, negative = inhibition, hits mostly inhibitors | 310,000 tested, 5.9% active | AID 504832, 2011; further: potency means the concentration at half of the fitted maximal effect; on the % scale 0 is the no-effect control and ±100 the full control effect
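Luminescence readout; reporter = integrated firefly luciferase in P. falciparum. RBC culture at 2% hematocrit, 0.1% parasitemia final, 37 C/5% CO2; decreased signal taken as growth inhibition.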
The depositor's hits bear a star; i = inactive; ? = inconclusive; . = no result given; + = active, no number; [ ] = dose if it differs, or a comment. An excerpt weighted towards active compounds, which were near 21% of everything screened. Unless noted, the call rests on the fitted dose curve; in most records, active means well fitted curve in the direction sought with a large enough effect; inconclusive means small, poorly fitted or top-dose-only effect, or another doubt; inactive means no such curve, though single readings can be large; an effect the other way counts as inactive or inconclusive.

SMILES	AMA1-RON2 inh	HCV inhibitor	Shiga inhibitor	Pf growth 96h	Cycloheximide cs	Pf growth 48h
Cc1ccc(-c2nc3ccccc3s2)cc1NC(=S)NC(=O)/C=C/c1ccco1	-4.9%	?	63.3*	164.5%	29.2*	129.9%
O=C(CNC(=O)c1ccccc1F)N/N=C/c1ccc2c(c1)OCO2	12.8%	8.8%	54.6*	-17.9%	44.8*	106.5%
C=CCn1c(O)c(C(C)=NCCC(c2ccccc2)c2ccccc2)c(=O)[nH]c1=O	18.8%	18.0%	-12.6	11.7µM*	-2.1	-12.8%
c1ccc(CCCNc2ncccn2)cc1	-2.9%	9.0%	+	3.29µM*	32.1*	69.4%
CCC(=O)N1CCN(c2ccc(NC(=O)c3ccc([N+](=O)[O-])o3)cc2)CC1	12.8%	?	32.7*	417.3%	21.4*	10.4µM*
Cc1ccnc(NC(=O)c2cccc(S(=O)(=O)N3CCN(c4ccccc4)CC3)c2)c1	-4.8%	?	.	-69.6%	.	17.3%
COc1ccc([N+](=O)[O-])cc1NC(=O)C(C)Sc1ccccc1 (configuration not stated)	2.4%	?	-7.5	?	-2.0	?
COc1ccc(N2CCN(C(=O)CCc3nnc4ccc(N5CCCC5)nn34)CC2)cc1	-6.0%	13.3%	2.2	11.7µM*	0.6	?
Clc1cccc2sc(N3CCCC3)nc12	-9.7%	?	+	-11.4%	20.3*	45.5%
O=C(CCc1nnc2ccc(N3CCC4(CC3)OCCO4)nn12)NCc1ccc(F)cc1	4.5%	-12.9%	19.8	-12.2%	12.7	-9.6%
O=C(NCc1ccco1)C(c1ccco1)N(Cc1cccs1)C(=O)Cn1nnc2ccccc21 (configuration not stated)	11.1%	18.0%	51.5*	-11.1%	19.1*	?
O=C1CCC/C=C/C[C@H](CC(=O)N(CCO)Cc2ccccc2)C(=O)N[C@@H](Cc2ccccc2)CO1	1.3%	5.8%	.	.	.	.
O=S(=O)(NCC1CCCO1)c1ccc(-c2ccc(Cl)cc2)cc1 (configuration not stated)	-8.0%	?	20.4	41.7%	17.2*	0.0%
Oc1ccccc1N1CCN(CC(O)COCc2ccccc2Cl)CC1 (configuration not stated)	-1.7%	3.2%	-4.8	?	-1.2	?
COc1ccc2nc(-c3ccccc3)nc(C3CCCCC3)c2c1	4.7%	?	.	54.7%	.	32.7%
COc1ccc(OCC(=O)NCCCCCCNC(=O)COc2ccc(OC)cc2)cc1	0.0%	11.9%	-3.8	2.94µM*	-1.0	-14.5%
Cc1cccc(C(=O)OCN2C(=O)c3ccccc3C2=O)c1[N+](=O)[O-]	-12.3%	4.5%	-35.3	30.1%	1.1	26.3%
O=C(Nc1ccc(S(=O)(=O)Nc2ncccn2)cc1)c1ccccc1NS(=O)(=O)c1ccc(Cl)cc1	6.1%	13.5%	-12.3	37.3%	6.8	0.8%
O=C(Nc1ccccc1)c1cccc(N2CCCC2=O)c1	40.5%	-8.8%	40.5*	?	33.6*	183.2%
O=C(COC(=O)c1ccc(Cl)c([N+](=O)[O-])c1)NC1CCCC1	-5.9%	19.6%	-9.1	-3.6%	-3.6	10.2%
C[C@H](NC(=O)c1ccco1)C(=O)N1CCN(c2ccc(C(F)(F)F)cn2)CC1	2.4%	-12.0%	.	.	.	.
O=C(NCCc1ccc(F)cc1)Nc1ccccc1	0.0%	5.5%	30.8*	?	29.7*	3.9%
COc1ccc2[nH]c3c(c2c1)CCN1C(=O)C(CC(=O)NCc2ccco2)C[C@H](C(=O)N2CCOCC2)[C@@]31CCC1CCCC1 (some centres not stated)	-22.7%	-9.9%[8.37 µM]	.	.	.	.
COc1ccc(NC(=O)c2noc3c2CCCCC3)cc1	-14.7%	-14.2%	82.6*	7.8%	41.9*	i
Cc1nn(Cc2ccccc2)c(Cl)c1/C=N/NC(=O)CNc1cccc(C(F)(F)F)c1	-6.3%	?	-7.3	11.7µM*	-1.2	?
SMILES	AMA1-RON2 inh	HCV inhibitor	Shiga inhibitor	Pf growth 96h	Cycloheximide cs	Pf growth 48h
Cn1c(N)c(C(=O)NCc2ccccc2)sc1=S	-3.0%	-7.9%	2.5	9.2%	-2.9	-2.8%
CN1CCc2nc(NC(=O)c3cccc(S(=O)(=O)N4CCc5ccccc54)c3)sc2C1	-5.5%	?	-13.8	58.4%	-0.1	5.86µM*
CCN(CC)CCOC(=O)c1ccc(NC(=O)CSc2nnc(-c3cccs3)n2CC)cc1	3.4%[11.6 µM]	26.4%	.	.	.	.
COc1ccc(-c2cc([N+](=O)[O-])ccc2OCC(=O)N(C)CC(=O)Nc2ccc(C)cc2)cc1	-14.0%	?	.	9.28µM*	.	6.57µM*
CC(C)(C)NCC(O)c1ccc(O)c(CO)c1 (configuration not stated)	.	.	.	26.4%	.	-8.4%
CCN(CC)S(=O)(=O)c1ccc(N2CCN(CCOc3ccc(OC)cc3)CC2)nc1	-13.6%	?	22.6	?	-3.2	?
CN1CCN(C(=O)C23CC4CC(C2)CC(c2ccccc2)(C4)C3)CC1	-8.9%	10µM*	-13.9	?	-2.3	?
CCCCN(C=O)c1c(CC)nc2ccc(C(=O)NCCCN3CCCC3=O)cn12	6.4%	.	.	.	.	.
Cc1cc(Cl)ccc1NC(=S)NCCC(c1ccccc1)c1ccccc1	91.6%	?	-5.1	?	11.3*	?
COc1ccc(C#Cc2ccc3c(c2)O[C@@H](CN(C)C(=O)Nc2cccc(OC)c2)[C@H](C)CN([C@@H](C)CO)S3(=O)=O)cc1	24.7%	.	.	.	.	.
CC12CCC=CC1C(c1ccc3ccccc3c1Br)N(Cc1ccccc1)C2=O (configuration not stated)	.	.	-2.9	.	10.0	.
O=C(NCc1ccco1)Nc1nnc([C@H]2C[C@H](O)[C@@H](CO)O2)s1	10.3%	.	.	.	.	.
COC(=O)c1cc2ccccc2c(=O)s1	6.8%	-15.9%	9.0	5.8%	14.9*	44.9%
O=C1CCCCC1Nc1ccc2ccccc2c1 (configuration not stated)	30.3%	?	.	.	.	.
Cn1cccc1/C=C1\C(=O)NC(=O)N(Cc2ccco2)C1=O	-22.7%	14.4%	-13.5	2.1%	11.3	-13.7%
CCOC(=O)c1ccc(NC(=S)N2CCSC2c2ccc(OC)cc2)cc1 (configuration not stated)	32.4%	-11.1%	23.4*	-7.1%	26.0*	7.5%
O=C(Nc1nccs1)c1ccccc1Br	-3.1%	-3.4%	30.3	?	27.6*	50.1%
CCOCCCNC(=O)/C=C1\Sc2ccccc2N(Cc2ccccc2F)C1=O	-7.0%	?	130.6*	?	31.9*	13.9%
